Experimental findings from article PMC4336329 (PLoS ONE, 2015) are described below.

The whole screen tested about 310,000 compounds, of which about 14,000 (4.5%) showed an effect of 50% or more. The effect is printed as a negative number. The sample holds strong results, similar compounds and a random draw of the others, so the mix is not that of the screen.
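Also: peak tail current of the secondary pulse compared with the same well before compound.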

Chain of human ether-à-go-go-related gene (hERG) potassium channel (Q12809 whole entry, looked up): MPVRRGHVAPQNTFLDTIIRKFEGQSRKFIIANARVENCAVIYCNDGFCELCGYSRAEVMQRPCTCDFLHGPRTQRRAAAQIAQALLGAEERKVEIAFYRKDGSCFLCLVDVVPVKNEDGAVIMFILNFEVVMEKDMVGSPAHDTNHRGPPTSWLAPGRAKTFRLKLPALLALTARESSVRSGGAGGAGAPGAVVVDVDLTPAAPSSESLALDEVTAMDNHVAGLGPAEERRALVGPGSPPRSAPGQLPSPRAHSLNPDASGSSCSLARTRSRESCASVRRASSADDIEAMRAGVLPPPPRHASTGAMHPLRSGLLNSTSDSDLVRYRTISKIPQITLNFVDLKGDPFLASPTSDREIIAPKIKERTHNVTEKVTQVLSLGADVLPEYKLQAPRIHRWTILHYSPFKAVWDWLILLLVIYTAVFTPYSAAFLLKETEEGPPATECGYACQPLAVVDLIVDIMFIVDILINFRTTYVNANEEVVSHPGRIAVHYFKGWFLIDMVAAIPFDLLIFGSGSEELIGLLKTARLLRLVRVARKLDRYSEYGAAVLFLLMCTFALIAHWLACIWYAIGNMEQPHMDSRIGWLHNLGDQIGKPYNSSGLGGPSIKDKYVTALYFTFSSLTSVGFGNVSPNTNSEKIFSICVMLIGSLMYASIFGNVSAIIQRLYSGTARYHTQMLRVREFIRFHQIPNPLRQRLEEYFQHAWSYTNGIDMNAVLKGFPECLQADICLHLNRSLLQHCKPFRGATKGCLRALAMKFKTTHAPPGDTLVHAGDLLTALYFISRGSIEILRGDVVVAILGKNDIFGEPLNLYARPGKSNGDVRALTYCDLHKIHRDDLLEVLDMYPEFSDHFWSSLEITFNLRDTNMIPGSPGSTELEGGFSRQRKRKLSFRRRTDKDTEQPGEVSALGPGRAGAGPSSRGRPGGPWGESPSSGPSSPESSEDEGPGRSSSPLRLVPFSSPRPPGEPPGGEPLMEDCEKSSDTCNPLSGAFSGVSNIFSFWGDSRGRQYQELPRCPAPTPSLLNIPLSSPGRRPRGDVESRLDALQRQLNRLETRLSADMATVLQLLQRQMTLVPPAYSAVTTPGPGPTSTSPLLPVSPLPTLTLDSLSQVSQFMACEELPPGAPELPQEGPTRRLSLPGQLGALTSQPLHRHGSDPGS

The assay addresses human ether-à-go-go-related gene (hERG) potassium channel (human, UniProt Q12809). Put plainly: primary screen, population patch clamp on CHO cells stably expressing hERG; higher = less effect of the substance.
Turning to `O=C(Nc1ccc(-c2nc3ccccc3[nH]2)cc1)c1ccco1`, the “hERG current change (%, negative = inhibition) at 10uM” value worked out at -18.4%.

Turning to `COCC(=O)Nc1ccc(S(=O)(=O)Nc2ccccn2)cc1`, the “hERG current change (%, negative = inhibition) at 10uM” value is given as 17.8%.

For the molecule `Cn1c(=O)n(-c2ccc(Cl)cc2)c(=O)c2c3c(sc21)COC(C)(C)C3`, the “hERG current change (%, negative = inhibition) at 10uM” value is 3.68%.

As for `CCn1c(SCC(=O)c2ccccc2)nnc1-c1cccs1`, the “hERG current change (%, negative = inhibition) at 10uM” value is -14.8%. The same measure for `Cc1cccc(NC(=O)C(Cc2ccccc2)n2cccc2)c1` (stereo not drawn): -51.2%. The same measure for `O=C(c1cc2nc(-c3ccccc3)cc(-c3ccccc3)n2n1)N1CCC2(CC1)OCCO2`: -49.4%; for `O=c1c2cc(NC(=S)NC3CCCC3)ccc2nc2n1CCCCC2`: -59.6%. Consider `CCC(=O)OCc1c(C(F)(F)F)nn(C)c1Sc1ccc(F)cc1`, for which the “hERG current change (%, negative = inhibition) at 10uM” value was -8.79%. The same measure for `CCN(CC)P(=O)(Nc1ccc([N+](=O)[O-])cc1)c1c(C)nn(CCC#N)c1NC(=O)c1ccc(Cl)cc1Cl` (stereo not drawn): 3.17%; for `COC(=O)C(Cc1ccccc1)NC(=O)c1cc(=O)[nH]c2ccccc12` (stereo not drawn): 17.6%.

On to `CN(C)S(=O)(=O)N1CCN(CC(O)COc2ccc(C(=O)c3ccccc3)cc2)CC1` (stereo not drawn), for which the “hERG current change (%, negative = inhibition) at 10uM” value is reported as -70.2%. On to `COC(=O)C(C)N(c1ccc(C)cc1)S(=O)(=O)c1c(C)[nH]c(=O)[nH]c1=O` (stereo not drawn), for which the “hERG current change (%, negative = inhibition) at 10uM” value amounted to 1.72%.

Take `O=C(c1ccc(S(=O)(=O)Nc2ccc(F)cc2)cc1)N1CCN(C(=O)c2ccco2)CC1`: the “hERG current change (%, negative = inhibition) at 10uM” value is -29.4%. The same measure for `C#CCOCCOCCOCCNc1nc(N2CCN(C(=O)CCCCCCCCCCNC(=O)[C@H](CO)n3cc(CCCSC)nn3)CC2)nc(N2CCN(C(=O)CCCCCCCCCCNC(=O)[C@@H]([C@H](C)O)n3cc(C)nn3)CC2)n1`: 8.18%. The same measure for `Cc1nc2ccccc2c(N)c1C(=O)/C=C/c1ccccc1`: -79.7%.

Turning to `O=C(Nc1cccc2ncccc12)c1cccc(F)c1`, the “hERG current change (%, negative = inhibition) at 10uM” value is reported as -11.1%. Take `CN(CCC#N)C(=S)Nc1ccc(Oc2ccccc2)cc1`: the “hERG current change (%, negative = inhibition) at 10uM” value was -28.6%. The same measure for `Cl.N#CC(c1ccccc1)C1CCN(Cc2ccccc2)CC1` (stereo not drawn): -50.9%. The same measure for `Cc1ccc(CCCNC(=O)C2CCC(=O)N(Cc3cccc(F)c3)C2)cc1` (stereo not drawn): -53.4%; for `O=C1CN(C(=O)N[C@@H](Cc2ccccc2)C(=O)N[C@@H](Cc2ccccc2)C(=O)O)c2ccccc2N1`: 3.79%; for `CCOC(=O)c1c(-c2ccc(C)cc2)csc1NC1=NS(=O)(=O)c2ccccc21`: -1.41%. The same measure for `Cn1c(=O)[nH]c(=O)c2c1nc(CN1CCN(Cc3ccccc3)CC1)n2CC(N)=O`: 7.32%; for `COc1ccc(CCNCc2ccccc2N2CCCC2)cc1.O=C(O)C(=O)O`: -41.8%; for `CC(=O)n1cc(N(C(=O)CCl)c2ccc(C)cc2)c2ccccc21`: -5.35%. `CCOc1ccc(Cc2nnc(N)s2)cc1OCC`: the “hERG current change (%, negative = inhibition) at 10uM” value was -6.21%. The same measure for `O=C(NCc1ccccn1)C1CCN(S(=O)(=O)c2cccs2)CC1`: -15.8%. The same measure for `COc1ccc(O)c(C(=O)c2cnc3c(c2)c(-c2ccc(F)cc2)c(C#N)c(=O)n3C)c1`: 12.6%; for `CC(C)C(=O)N1CCN(c2ccccc2NC(=O)COc2ccc(C3CCCCC3)cc2)CC1`: -4.96%; for `N#Cc1nc(COc2ccc(F)cc2)oc1N1CCCC1`: -46.7%.

In the case of `N#Cc1c(-c2ccco2)cc(-c2ccc(F)cc2)nc1N`, the “hERG current change (%, negative = inhibition) at 10uM” value is listed as -2.08%. The same measure for `Cc1ccc2oc(C(=O)N3CCN(CCO)CC3)c(C)c2c1`: 13.7%; for `Cc1ccc(C)c(S(=O)(=O)NNC(=O)Nc2ccccc2Cl)c1`: 5.51%; for `COc1ccc(-c2cc(C(=O)N3CCN(c4ccccc4OC)CC3)no2)cc1OC`: -0.868%.

Consider `Cc1ccccc1C(=O)Nc1ccc2nc3n(c(=O)c2c1)CCC3`, for which the “hERG current change (%, negative = inhibition) at 10uM” value was -9.1%. As for `COC(=O)C1CCN(CC(=O)Nc2cc(Cl)ccc2OC)CC1`, the “hERG current change (%, negative = inhibition) at 10uM” value is on record as -19%. On to `CN(C)/C=C/C(=O)c1ccc(C(F)(F)F)cc1F`, for which the “hERG current change (%, negative = inhibition) at 10uM” value was determined as 15.3%. As for `COc1ccc(C(=O)NC(C)c2nnc(SCC(=O)NC3=NCCS3)n2C)cc1` (stereo not drawn), the “hERG current change (%, negative = inhibition) at 10uM” value is listed as 15.3%. Take `N#C/C(=C/c1ccc(O)cc1)C(=O)NCc1ccc(Cl)cc1`: the “hERG current change (%, negative = inhibition) at 10uM” value was determined as 23.1%.

`Cl.OC(COCC1COc2ccccc2O1)CN1CCN(c2ccccc2F)CC1` (stereo not drawn): the “hERG current change (%, negative = inhibition) at 10uM” value is on record as -58.9%. In the case of `COc1ccc(NC(=O)CN(C)C(=O)c2cc(S(=O)(=O)N3CCCCCC3)ccc2OC)cc1`, the “hERG current change (%, negative = inhibition) at 10uM” value is -24%. With `COc1ccc(Br)cc1/C=N/NC(=O)CN1CCCCC1`, the “hERG current change (%, negative = inhibition) at 10uM” value was -4.99%.

Take `CC(=O)Nc1cccc(C(=O)Nc2ccccc2N2CCOCC2)c1`: the “hERG current change (%, negative = inhibition) at 10uM” value is on record as -0.962%. Consider `N#Cc1cc2cc3c(cc2nc1NCCNC(=S)NCCCN1CCOCC1)OCO3`, for which the “hERG current change (%, negative = inhibition) at 10uM” value was 14.2%. As for `COc1cc(-c2c(-c3cc(OC)c(OC)c(OC)c3)noc2C)ccc1F`, the “hERG current change (%, negative = inhibition) at 10uM” value worked out at 13.6%.

For the molecule `CC(C)c1ccc(/C=C2\SC(=S)N(CCC(=O)NCCCn3ccnc3)C2=O)cc1`, the “hERG current change (%, negative = inhibition) at 10uM” value is -17.3%. The same measure for `CN(C)c1ccc(C2C3C(=O)NC(=O)C3ON2c2ccc(Cl)cc2)cc1` (stereo not drawn): -64%; for `Fc1cccc(Cl)c1CSc1nnc(CNc2ccccc2)o1`: -21.5%; for `CCOC(=O)c1c(C)[nH]c(C)c1S(=O)(=O)NCCc1sccc1C`: -0.705%.
